Values joined by “and” are separate entries in the source; they are usually repeats but may differ in a detail not shown here. Identical values can stand only once. About 83,000 compounds went through this panel and 20% of them were active in at least one assay; those are over-represented in the sample as a whole.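 The endpoint reported here, percent growth, reads 100 for growth as untreated, 0 for no net growth and -100 for all cells dead.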 Active and inactive are the calls of the source. Rule for the calls: active = growth percent below 10; inactive = the rest.
Key:
Assay in all cases: NCI-60 one-dose screen, 48 h (100 = growth as untreated, 0 = no growth, -100 = all killed)
SK-MEL-2 melanoma = system: SK-MEL-2 melanoma
EKVX NSCLC = system: EKVX NSCLC
SN12C renal = system: SN12C renal
UO-31 renal = system: UO-31 renal
TK-10 renal = system: TK-10 renal
ACHN renal = system: ACHN renal
CAKI-1 renal = system: CAKI-1 renal
A498 renal = system: A498 renal
CCRF-CEM leukemia = system: CCRF-CEM leukemia
MOLT-4 leukemia = system: MOLT-4 leukemia
SR leukemia = system: SR leukemia
RPMI-8226 leukemia = system: RPMI-8226 leukemia
OVCAR-8 ovarian = system: OVCAR-8 ovarian
OVCAR-5 ovarian = system: OVCAR-5 ovarian
OVCAR-4 ovarian = system: OVCAR-4 ovarian
SK-OV-3 ovarian = system: SK-OV-3 ovarian
IGROV1 ovarian = system: IGROV1 ovarian
OVCAR-3 ovarian = system: OVCAR-3 ovarian
HS 578T breast = system: HS 578T breast
NCI/ADR-RES ovarian = system: NCI/ADR-RES ovarian

Measured: growth

CCCCCn1sc(=O)n(Cc2ccc(CNC(=O)C(C)c3ccc(CC(C)C)cc3)cc2)c1=O (stereo not given)
92.5% (inactive) and -15% (active): OVCAR-8 ovarian; 10 µM unless noted
106% (inactive) and -86.8% (active): TK-10 renal; 10 µM unless noted
85.8% (inactive) and -100% (active): UO-31 renal; 10 µM unless noted
91.2% (inactive) and -73% (active): CAKI-1 renal; 10 µM unless noted
inactive: A498 renal; 10 µM unless noted 113% and 40% | SK-OV-3 ovarian; 10 µM unless noted 97.1% and 70.2%
106% (inactive) and -83.2% (active): IGROV1 ovarian; 10 µM unless noted
103% (inactive) and -53.7% (active): OVCAR-5 ovarian; 10 µM unless noted
98.4% (inactive) and -7.35% (active): HS 578T breast; 10 µM unless noted
99.8% (inactive) and -17.6% (active): NCI/ADR-RES ovarian; 10 µM unless noted
90% (inactive) and -47.6% (active): OVCAR-4 ovarian; 10 µM unless noted
99.7% (inactive) and -24.6% (active): RPMI-8226 leukemia; 10 µM unless noted
104% (inactive) and 1.27% (active): SR leukemia; 10 µM unless noted
106% (inactive) and -18.6% (active): SK-MEL-2 melanoma; 10 µM unless noted
95.8% (inactive) and 2.99% (active): CCRF-CEM leukemia; 10 µM unless noted
102% (inactive) and -75.4% (active): OVCAR-3 ovarian; 10 µM unless noted
92.4% (inactive) and -100% (active): ACHN renal; 10 µM unless noted
96.9% (inactive) and -65.7% (active): EKVX NSCLC; 10 µM unless noted
95.3% (inactive) and -52.9% (active): SN12C renal; 10 µM unless noted
101% (inactive) and -4.68% (active): MOLT-4 leukemia; 10 µM unless noted

CCc1ccccc1-n1c(N)c(C#N)c(-c2ccc(OC)c(OC)c2)c(C#N)c1=O
active: TK-10 renal; 100 µM 2.47% | OVCAR-8 ovarian; 100 µM -24.4% | SK-OV-3 ovarian; 100 µM -20.7%
inactive: SK-MEL-2 melanoma; 10 µM 108% | SK-MEL-2 melanoma; 100 µM 38% | EKVX NSCLC; 10 µM 106% | EKVX NSCLC; 100 µM 29.1% | SN12C renal; 10 µM 109% | SN12C renal; 100 µM 19.8% | UO-31 renal; 10 µM 85.2% | UO-31 renal; 100 µM 37.1% | TK-10 renal; 10 µM 114% | ACHN renal; 10 µM 95.8% | ACHN renal; 100 µM 16.1% | CAKI-1 renal; 10 µM 97.5% | CAKI-1 renal; 100 µM 50.3% | A498 renal; 10 µM 120% | A498 renal; 100 µM 42.6% | CCRF-CEM leukemia; 10 µM 112% | CCRF-CEM leukemia; 100 µM 101% | MOLT-4 leukemia; 10 µM 95.7% | MOLT-4 leukemia; 100 µM 111% | SR leukemia; 10 µM unless noted 83% [100 µM] | RPMI-8226 leukemia; 10 µM 112% | RPMI-8226 leukemia; 100 µM 87.7% | OVCAR-8 ovarian; 10 µM 109% | OVCAR-5 ovarian; 10 µM 107% | OVCAR-5 ovarian; 100 µM 48.6% | OVCAR-4 ovarian; 10 µM 113% | OVCAR-4 ovarian; 100 µM 28% | SK-OV-3 ovarian; 10 µM 111% | IGROV1 ovarian; 10 µM 107% | IGROV1 ovarian; 100 µM 22.2% | OVCAR-3 ovarian; 10 µM 113% | OVCAR-3 ovarian; 100 µM 13.4% | HS 578T breast; 10 µM 116% | HS 578T breast; 100 µM 27.2% | NCI/ADR-RES ovarian; 10 µM 111% | NCI/ADR-RES ovarian; 100 µM 22.1%

Nc1nc2ncc(CNc3ccc(C(=O)N[C@@H](CCc4nn[nH]n4)C(=O)O)cc3)nc2c(=O)[nH]1
inactive: SK-MEL-2 melanoma; 10 µM unless noted 105% and 104% | EKVX NSCLC; 10 µM unless noted 96.1% and 106% | SN12C renal; 10 µM unless noted 109% and 98.2% | UO-31 renal; 10 µM unless noted 89.7% and 89.8% | TK-10 renal; 10 µM unless noted 111% and 109% | ACHN renal; 10 µM unless noted 92.2% and 104% | CAKI-1 renal; 10 µM unless noted 93% and 101% | A498 renal; 10 µM unless noted 105% and 92.2% | CCRF-CEM leukemia; 10 µM unless noted 108% and 94.5% | MOLT-4 leukemia; 10 µM unless noted 95.6% | SR leukemia; 10 µM unless noted 95.6% | RPMI-8226 leukemia; 10 µM unless noted 106% and 95.5% | OVCAR-8 ovarian; 10 µM unless noted 106% and 90.2% | OVCAR-5 ovarian; 10 µM unless noted 88.3% and 103% | OVCAR-4 ovarian; 10 µM unless noted 100% and 116% | SK-OV-3 ovarian; 10 µM unless noted 103% and 104% | IGROV1 ovarian; 10 µM unless noted 99.6% and 106% | OVCAR-3 ovarian; 10 µM unless noted 98.6% and 113% | HS 578T breast; 10 µM unless noted 110% and 95.3% | NCI/ADR-RES ovarian; 10 µM unless noted 103% and 101%

OC(CSc1ccccc1)CN1CCN(c2cccc(Cl)c2)CC1 (stereo not given)
inactive: SK-MEL-2 melanoma; 10 µM unless noted 98.3% and 100% | EKVX NSCLC; 10 µM unless noted 102% and 99% | SN12C renal; 10 µM unless noted 94.3% and 103% | UO-31 renal; 10 µM unless noted 76% and 75% | TK-10 renal; 10 µM unless noted 101% and 112% | ACHN renal; 10 µM unless noted 103% and 101% | CAKI-1 renal; 10 µM unless noted 92.2% and 87.9% | A498 renal; 10 µM unless noted 116% and 89.9% | CCRF-CEM leukemia; 10 µM unless noted 92.5% and 98.1% | MOLT-4 leukemia; 10 µM unless noted 76.1% and 94.9% | SR leukemia; 10 µM unless noted 87.2% and 102% | RPMI-8226 leukemia; 10 µM unless noted 92.9% and 97.3% | OVCAR-8 ovarian; 10 µM unless noted 98.9% and 101% | OVCAR-5 ovarian; 10 µM unless noted 105% and 96.9% | OVCAR-4 ovarian; 10 µM unless noted 97.1% and 107% | SK-OV-3 ovarian; 10 µM unless noted 105% and 107% | IGROV1 ovarian; 10 µM unless noted 105% and 122% | OVCAR-3 ovarian; 10 µM unless noted 120% and 101% | HS 578T breast; 10 µM unless noted 118% and 88.7% | NCI/ADR-RES ovarian; 10 µM unless noted 99.6% and 88.7%

NC(=O)NO
inactive: SK-MEL-2 melanoma; 10 µM unless noted 110% and 94.1% | EKVX NSCLC; 10 µM unless noted 98.9% and 59.5% | SN12C renal; 10 µM unless noted 104% and 71.5% | UO-31 renal; 10 µM unless noted 87.8% and 48.8% | TK-10 renal; 10 µM unless noted 113% and 85% | ACHN renal; 10 µM unless noted 96.9% and 67.5% | CAKI-1 renal; 10 µM unless noted 83.9% and 77.2% | CCRF-CEM leukemia; 10 µM unless noted 82.2% and 68% | MOLT-4 leukemia; 10 µM unless noted 95.9% and 75.1% | SR leukemia; 10 µM unless noted 54.6% | RPMI-8226 leukemia; 10 µM unless noted 98.8% and 42.1% | OVCAR-8 ovarian; 10 µM unless noted 99.8% | OVCAR-5 ovarian; 10 µM unless noted 108% and 45.8% | OVCAR-4 ovarian; 10 µM unless noted 105% and 59.5% | SK-OV-3 ovarian; 10 µM unless noted 107% and 56.4% | IGROV1 ovarian; 10 µM unless noted 104% and 47% | OVCAR-3 ovarian; 10 µM unless noted 110% and 70.1% | NCI/ADR-RES ovarian; 10 µM unless noted 99.4% and 87.4%
104% (inactive) and -7.21% (active): A498 renal; 10 µM unless noted
109% (inactive) and -24.6% (active): HS 578T breast; 10 µM unless noted

Cc1[nH]c(-c2nc3ccccc3[nH]2)c(C)c1C(=O)NC(C)C1CCCCC1 (stereo not given)
active: SK-MEL-2 melanoma; 100 µM -81.6% | EKVX NSCLC; 100 µM -84.9% | SN12C renal; 100 µM -89.7% | UO-31 renal; 100 µM -97.8% | TK-10 renal; 100 µM -91% | ACHN renal; 100 µM -90.9% | A498 renal; 10 µM unless noted -93.3% [100 µM] | MOLT-4 leukemia; 100 µM -51.3% | SR leukemia; 100 µM -44.3% | RPMI-8226 leukemia; 10 µM unless noted -65.3% [100 µM] | OVCAR-8 ovarian; 100 µM -61.5% | OVCAR-5 ovarian; 100 µM -95.4% | OVCAR-4 ovarian; 100 µM -84.1% | SK-OV-3 ovarian; 10 µM unless noted -77.6% [100 µM] | IGROV1 ovarian; 100 µM -67.8% | OVCAR-3 ovarian; 100 µM -86.9% | NCI/ADR-RES ovarian; 100 µM -79.7%
inactive: SK-MEL-2 melanoma; 10 µM 87.2% | EKVX NSCLC; 10 µM 93.2% | SN12C renal; 10 µM 86.1% | UO-31 renal; 10 µM 89% | TK-10 renal; 10 µM 103% | ACHN renal; 10 µM 99% | MOLT-4 leukemia; 10 µM 72.4% | SR leukemia; 10 µM 69% | OVCAR-8 ovarian; 10 µM 96.9% | OVCAR-5 ovarian; 10 µM 94% | OVCAR-4 ovarian; 10 µM 92.1% | IGROV1 ovarian; 10 µM 90.9% | OVCAR-3 ovarian; 10 µM 90% | NCI/ADR-RES ovarian; 10 µM 85.5%

Nc1ccc(N=Nc2ccc(S(=O)(=O)O)cc2)cc1S(=O)(=O)O
inactive: SK-MEL-2 melanoma; 10 µM unless noted 98.7% and 82.5% | EKVX NSCLC; 10 µM unless noted 96.3% and 109% | SN12C renal; 10 µM unless noted 105% and 96.1% | UO-31 renal; 10 µM unless noted 81.4% and 93.4% | TK-10 renal; 10 µM unless noted 115% and 97.6% | ACHN renal; 10 µM unless noted 99.8% and 100% | CAKI-1 renal; 10 µM unless noted 79.6% and 88.4% | A498 renal; 10 µM unless noted 102% and 111% | CCRF-CEM leukemia; 10 µM unless noted 83.6% and 46.6% | MOLT-4 leukemia; 10 µM unless noted 108% and 117% | SR leukemia; 10 µM unless noted 108% and 157% | RPMI-8226 leukemia; 10 µM unless noted 86.7% and 40.2% | OVCAR-8 ovarian; 10 µM unless noted 96.5% and 79.6% | OVCAR-5 ovarian; 10 µM unless noted 101% and 107% | OVCAR-4 ovarian; 10 µM unless noted 118% and 87.9% | SK-OV-3 ovarian; 10 µM unless noted 105% and 106% | IGROV1 ovarian; 10 µM unless noted 79.3% and 76.1% | OVCAR-3 ovarian; 10 µM unless noted 108% and 210% | HS 578T breast; 10 µM unless noted 83.7% and 88.9% | NCI/ADR-RES ovarian; 10 µM unless noted 95.6% and 99.4%

— PubChem BioAssay (NCI)
